Source: PubChem
G9a inh = qHTS Assay for Inhibitors of Histone Lysine Methyltransferase G9a | Histone-lysine N-methyltransferase EHMT2 (Homo sapiens), Q96KQ7 | G9a H3K9 monomethylation, AlphaScreen, 2 h | Potency, µM (highest dose often 102 µM), without a hit: top-dose activity, negative = inhibition, hits mostly inhibitors | 8.8% of 350,000 active; further: on the % scale 0 is the no-effect control and ±100 the full control effect; nearly all actives have a fitted effect of over 75% in size
Target sequence (Q96KQ7 913-1193 limits assumed): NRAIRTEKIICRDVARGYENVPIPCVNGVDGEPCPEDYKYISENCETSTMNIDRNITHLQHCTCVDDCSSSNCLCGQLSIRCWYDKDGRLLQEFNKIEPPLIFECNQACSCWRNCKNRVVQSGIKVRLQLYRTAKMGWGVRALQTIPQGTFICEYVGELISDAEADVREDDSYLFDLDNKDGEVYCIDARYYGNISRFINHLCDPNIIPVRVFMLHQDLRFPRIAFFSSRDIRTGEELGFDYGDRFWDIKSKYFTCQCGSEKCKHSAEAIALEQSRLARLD
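G9a (20 nM) was preincubated 15 min with compound, then reacted 2 h at room temperature with 500 nM biotin-H3K9 peptide and 20 µM SAM. Monomethyl-H3K9 detected by AlphaScreen using anti-H3K9me1 antibody.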
BAZ2B block = qHTS Assay for Inhibitors of BAZ2B. 4.4% of 360,000 active. Potency, µM (top dose mostly 114 µM), for inactives: at the top dose activity change, negative = inhibition, hits mostly inhibitors. Bromodomain adjacent to zinc finger domain protein 2B (Homo sapiens), Q9UIF8. AID 504333, 2011. AlphaScreen BAZ2B-H3K14Ac peptide displacement; further: on the % scale 0 is the no-effect control and ±100 the full control effect; nearly all actives have a fitted effect of over 60% in size
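Inhibition is scored as reduced AlphaScreen emission. The BAZ2B/b-H3(5-23)K14Ac complex (50 nM each) in PBS pH 7.4, 0.01% Tween-20 meets compound (up to 110 uM) for 30 min at RT before bead addition.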
L3MBTL1 block = qHTS Assay for the Inhibitors of L3MBTL1 | AlphaScreen L3MBTL1–H3K9me1 peptide binding | Potency, µM (doses to about 57.1 µM), for inactives: at the highest dose activity, negative = inhibition, most hits filed as inhibitors | 0.66% of 230,000 active | Lethal(3)malignant brain tumor-like protein 1 (Homo sapiens), Q9Y468; further: on the % scale 0 is the no-effect control and ±100 the full control effect; nearly all actives have a fitted effect of over 60% in size
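Displacement of a biotinylated histone H3(1-15) peptide monomethylated at Lys9 (75 nM) from L3MBTL1 (50 nM) was measured by AlphaScreen after a 30 min room-temperature compound incubation; cefsulodin titration served as intraplate control.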
HP1b chromo inh = HTS for Inhibitors of HP1-beta Chromodomain Interactions with Methylated Histone Tails; 0.56% of 390,000 active; Potency, µM (series often up to 114 µM), for the others: at the highest dose activity change, negative = inhibition, most hits filed as inhibitors; AlphaScreen HP1-beta / biotin-H3K9me3 peptide binding; AID 540317, 2011; further: nearly all actives have a fitted effect of over 70% in size
Target sequence (P83916 whole entry, looked up): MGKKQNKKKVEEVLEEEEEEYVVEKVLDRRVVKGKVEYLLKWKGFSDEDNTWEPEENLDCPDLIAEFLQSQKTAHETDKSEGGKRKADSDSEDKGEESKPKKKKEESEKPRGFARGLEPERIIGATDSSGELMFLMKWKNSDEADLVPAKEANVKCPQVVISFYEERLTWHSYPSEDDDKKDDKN
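HP1-beta protein (50 nM final) preincubated 30 min at room temperature with biotinylated H3(1-18)K9me3 peptide (50 nM) in PBS pH 7.4, 0.01% Tween-20, then compound added for 30 min. AlphaScreen streptavidin donor/nickel chelate acceptor beads (10 ug/mL final), 30 min dark, luminescence read.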
JMJD2A Tudor = qHTS Assay for Inhibitors of JMJD2A-Tudor Domain; Lysine-specific demethylase 4A (Homo sapiens), O75164; AlphaScreen JMJD2A-Tudor / H3K4me3 peptide binding; Potency, µM (titrated, usually from 114 µM), inactives show at the top dose activity change, negative = inhibition, most hits filed as inhibitors; 4.4% of 390,000 active; AID 504339, 2011; further: on the % scale 0 is the no-effect control and ±100 the full control effect; nearly all actives have a fitted effect of over 50% in size
Numbers without * were called inactive; ? = inconclusive; . = no result given; [ ] = dose if it differs, or a comment. Only some compounds are listed: those with a hit (about 11% of all), similar ones and a draw of the others. The call rests on the fitted dose curve; in most records, active means well fitted inhibition curve with a large enough effect; inconclusive means small, poorly fitted or top-dose-only effect; inactive means no such curve, though single readings can be large or run the other way. Potency means the concentration at half of the fitted maximal effect.

SMILES	G9a inh	BAZ2B block	L3MBTL1 block	HP1b chromo inh	JMJD2A Tudor
CCOC(=O)N1CCC(N2Cc3cccc(C(=O)Nc4ccc(N(CC)CC)cc4C)c3C2=O)CC1	10µM*	14µM*	.	?	25µM*
CC(=O)N1CCc2c(sc(NC(=O)C3CCCN3S(=O)(=O)c3cccs3)c2C(N)=O)C1 (centres undefined)	?	-30%	9%	9%	-16%
O=C(O)CCc1ccc(-c2ccc(Cl)cc2)n1-c1cccc(C(F)(F)F)c1	16µM*	35µM*	.	-22%	?
Cc1nc(SCC(=O)Nc2ccc3[nH]c(=O)[nH]c3c2)nc(C)c1C	.	.	1%	32%	?
CCN1CCOC(=O)C1CC(=O)Nc1cc(C)cc(C)c1 (centres undefined)	3.5µM*	-12%	.	28%	-15%
CCc1ccc(NC(=O)CC2C(=O)OCCN2CC)cc1 (centres undefined)	1.8µM*	-12%	.	27%	-16%
O=C(OCC(=O)N1N=C(c2ccc(Cl)cc2)CC1c1ccco1)c1cccnc1 (centres undefined)	.	.	-91%	?	35µM*
O=C(CSc1nc(=O)[nH]c2c1CCCC2)Nc1ccccc1C(F)(F)F	-2%[59 µM]	14%	.	85%	-7%
O=C(Nc1nnc(C2=COCCO2)o1)c1ccc(S(=O)(=O)N2CCOCC2)cc1	50µM*	.	.	23%	79µM*
COc1ccc(Br)c2oc(S)cc(=O)c12	7.1µM*	-9%	7%	34%	35µM*
O=C(c1cc(C2CC2)nn1-c1ccccc1)N1CCN(c2ccccc2O)CC1	.	.	-8%	8%	-34%
O=C(COc1ccccc1)NC(Cc1c[nH]c2ccccc12)C(=O)O (centres undefined)	35µM*	-39%	-4%	22%	-20%
Cc1nn2c(C)c(C(=O)Nc3ccccc3)cnc2c1C#N	16µM*	-1%	.	13%	-12%
Cc1noc(C)c1-c1cc(NCc2cccs2)ncn1	5%[0.501 µM]	.	.	.	.
Cc1ccc(S(=O)(=O)c2nc(-c3ccccc3)oc2N2CCN(c3ccccc3)CC2)cc1	-32%[59 µM]	-20%	.	-13%	-28%
Cc1cc(Nc2ccccc2O)nc(C)n1	-11%[59 µM]	-12%	.	18%	-17%
CCCCCC(=O)Nc1ccc(-c2csc(N)n2)cc1	40µM*	?	.	25%	-29%
Cc1ccc2cc(C=C(C#N)C#N)c(N3CCCCC3)nc2c1	45µM*	?	7%	?	?
O=C(O)CC(Cn1[nH]nnc1=S)c1ccccc1 (centres undefined)	8.9µM*	?	.	13%	50µM*
COc1ccc(NC(=O)CC(=O)Nc2ccc(OC)cc2OC)c(OC)c1	2%[12.7 µM]	5%	-1%[11.4 µM]	24%	-7%
O=C1O[C@@H]([C@H](O)CO)C(O)=C1O	.	.	.	45%	-17%
CC1CCN(C(=O)CN2C(=O)NC3(CCCc4ccccc43)C2=O)CC1 (centres undefined)	?	19%	2%	32%	-4%
CCN(Cc1ccccc1)S(=O)(=O)c1ccc(C(=O)N(CCCN(C)C)c2nc3c(C)c(C)ccc3s2)cc1	35µM*	10µM*	-10%	-11%	?
Cc1cc(C)cc(NC(=O)Cn2cc(S(=O)(=O)NC(C)(C)C)c(S(=O)(=O)NC(C)(C)C)c2)c1	-28%[59 µM]	0%[57.1 µM]	.	1%	-25%
CCC(=O)N1c2ccc(S(=O)(=O)CCC(=O)NCc3ccccc3OC)cc2CC1C (centres undefined)	?	.	.	9%	-15%
FC(F)(F)c1ccccc1CN1CCC(Cc2ccccc2)CC1	22µM*	1%	22%	?	13µM*
COc1ccc(-c2cn3cccnc3n2)cc1NC(=O)COc1ccccc1	3%[59 µM]	-15%	.	22%[57 µM]	-10%
O=C(COC(=O)/C=C/c1cccc(Cl)c1)Nc1ccc2[nH]c(=O)[nH]c2c1	32µM*	-5%	1%	36%	-10%
CCN(Cc1nc2cc(Cl)ccc2c(=O)[nH]1)C(=O)c1cccc(OCc2c(C)noc2C)c1	18%[2.33 µM]	-3%	-2%	28%	-2%
